The source of these data is PubChem BioAssay.

Active and inactive are the calls of the source.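 Rule for the calls: active = thallium flux through the channel raised or lowered by more than 3 SD from vehicle-only wells, actives on both sides; inactive = the rest.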

For the first test, the system named is F380Y/beta2Delta. Kind of test: BK channel mutant inhibitors and activators – cell-based, U2OS BacMam, thallium flux, beta subunits, selectivity assay, profiling panel (AID 1259406).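 Note: initial slope of Thallos dye fluorescence rise after thallium is added; log ratio against the mean of 0.3% DMSO vehicle wells on the same plate.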 The conditions noted are these: U2OS BacMam BK variants, at 30 µM.
With `CS(=O)(=O)c1ccc(C2=C(c3ccccc3)C(=O)OC2)cc1`, the log fold change Tl+ flux is 0.00326 (inactive).
Same read-out and setting: as for `Cc1cccc(C)c1NC(=O)C1CCCCN1C` (configuration not stated), the figure is 0.00729 (inactive); as for `COc1ccc(/C=C/C(=O)Nc2ccccc2C(=O)O)cc1OC`, -0.0218 (inactive).
On the same count and under the same terms, as for `CCCCC(=O)N(Cc1ccc(-c2ccccc2-c2nn[nH]n2)cc1)[C@H](C(=O)O)C(C)C`, the figure is 0.0113 (inactive).
Same read-out and setting: as for `CC(C(=O)O)c1ccc(-c2ccccc2)c(F)c1` (configuration not stated), the figure is -0.00435 (inactive).
On to `Nc1ncnc2c1ncn2[C@@H]1O[C@H](CO)[C@@H](O)[C@@H]1O`, for which the log fold change Tl+ flux is 0.00163 (inactive).
Still for that read-out and setting: under `CN(C)c1nc(N(C)C)nc(N(C)C)n1` stands 0.00703 (inactive); under `Cc1occc(=O)c1O`, 0.00122 (inactive); under `COc1ccc(-c2cc(=O)c3c(OC)c(OC)c(OC)c(OC)c3o2)cc1OC`, 0.0292 (inactive).
Regarding `CC(C)NCC(O)COc1cccc2ccccc12` (configuration not stated), the log fold change Tl+ flux was 0.058 (inactive).
Still for that read-out and setting: as for `COC(=O)[C@H](c1ccccc1Cl)N1CCc2sccc2C1`, the figure is -0.0129 (inactive).
On to `C[N+]1(C)CCCC(OC(=O)C(O)(c2ccccc2)c2ccccc2)C1` (configuration not stated), for which the log fold change Tl+ flux is -0.0376 (inactive).
On the same count and under the same terms, as for `O=[N+]([O-])c1cccc2cn[nH]c12`, the figure is -0.000818 (inactive); as for `C[C@H]1COc2c(N3CCN(C)CC3)c(F)cc3c(=O)c(C(=O)O)cn1c23`, 0.0117 (inactive).
Still for that read-out and setting: as for `CC(C)NCC(O)COc1ccc(CC(N)=O)cc1` (configuration not stated), the figure is 0.00577 (inactive); as for `CNCCC(Oc1ccc(C(F)(F)F)cc1)c1ccccc1` (configuration not stated), 0.189 (active).
On to `CC1=C(/C=C/C(C)=C/C=C/C(C)=C\C(=O)O)C(C)(C)CCC1`, for which the log fold change Tl+ flux is 0.000191 (inactive).
On to `CCc1ccc(CCOc2ccc(CC3SC(=O)NC3=O)cc2)nc1` (configuration not stated), for which the log fold change Tl+ flux is 0.0296 (inactive).
In the case of `CC[C@H]1OC(=O)[C@H](C)[C@@H](O[C@H]2C[C@@](C)(OC)[C@@H](O)[C@H](C)O2)[C@H](C)[C@@H](O[C@@H]2O[C@H](C)C[C@H](N(C)C)[C@H]2O)[C@](C)(OC)C[C@@H](C)C(=O)[C@H](C)[C@@H](O)[C@]1(C)O`, the log fold change Tl+ flux is -0.0353 (inactive).

In a further test the test system is F380Y/beta4. Described as above. As to conditions: U2OS BacMam BK variants, at 30 µM.
As to `CS(=O)(=O)c1ccc(C2=C(c3ccccc3)C(=O)OC2)cc1`, the log fold change Tl+ flux is -0.000569 (inactive).
Still for that read-out and setting: as for `Cc1cccc(C)c1NC(=O)C1CCCCN1C` (configuration not stated), the figure is 0.00629 (inactive).
Same read-out and setting: under `COc1ccc(/C=C/C(=O)Nc2ccccc2C(=O)O)cc1OC` stands -0.0244 (inactive); under `CCCCC(=O)N(Cc1ccc(-c2ccccc2-c2nn[nH]n2)cc1)[C@H](C(=O)O)C(C)C`, -0.00671 (inactive); under `CC(C(=O)O)c1ccc(-c2ccccc2)c(F)c1` (configuration not stated), 0.0328 (inactive).
Consider `Nc1ncnc2c1ncn2[C@@H]1O[C@H](CO)[C@@H](O)[C@@H]1O`, for which the log fold change Tl+ flux is 0.0319 (inactive).
For `CN(C)c1nc(N(C)C)nc(N(C)C)n1`, the log fold change Tl+ flux was 0.0174 (inactive).
Still for that read-out and setting: under `Cc1occc(=O)c1O` stands 0.0304 (inactive).
As for `COc1ccc(-c2cc(=O)c3c(OC)c(OC)c(OC)c(OC)c3o2)cc1OC`, the log fold change Tl+ flux is -0.0316 (inactive).
Same read-out and setting: under `CC(C)NCC(O)COc1cccc2ccccc12` (configuration not stated) stands 0.0503 (inactive); under `COC(=O)[C@H](c1ccccc1Cl)N1CCc2sccc2C1`, 0.0282 (inactive); under `C[N+]1(C)CCCC(OC(=O)C(O)(c2ccccc2)c2ccccc2)C1` (configuration not stated), 0.0149 (inactive).
For `O=[N+]([O-])c1cccc2cn[nH]c12`, the log fold change Tl+ flux was 0.0331 (inactive).
`C[C@H]1COc2c(N3CCN(C)CC3)c(F)cc3c(=O)c(C(=O)O)cn1c23`: the log fold change Tl+ flux was -0.0339 (inactive).
The same measure, in the same setting: under `CC(C)NCC(O)COc1ccc(CC(N)=O)cc1` (configuration not stated) stands 0.0375 (inactive); under `CNCCC(Oc1ccc(C(F)(F)F)cc1)c1ccccc1` (configuration not stated), 0.225 (active).
The same measure, in the same setting: under `CC1=C(/C=C/C(C)=C/C=C/C(C)=C\C(=O)O)C(C)(C)CCC1` stands -0.0711 (inactive).
Same read-out and setting: as for `CCc1ccc(CCOc2ccc(CC3SC(=O)NC3=O)cc2)nc1` (configuration not stated), the figure is 0.017 (inactive).
Take `CC[C@H]1OC(=O)[C@H](C)[C@@H](O[C@H]2C[C@@](C)(OC)[C@@H](O)[C@H](C)O2)[C@H](C)[C@@H](O[C@@H]2O[C@H](C)C[C@H](N(C)C)[C@H]2O)[C@](C)(OC)C[C@@H](C)C(=O)[C@H](C)[C@@H](O)[C@]1(C)O`: the log fold change Tl+ flux was 0.00789 (inactive).

In a further test the target is Calcium-activated potassium channel subunit alpha-1 (Homo sapiens) + Leucine-rich repeat-containing protein 26 (Homo sapiens) (UniProt Q12791+Q2I0M4). Described as above. The conditions noted are these: U2OS BacMam BK variants, F380Y/Slo1WT/gamma1, at 30 µM.
Chain of Calcium-activated potassium channel subunit alpha-1 (Homo sapiens) + Leucine-rich repeat-containing protein 26 (Homo sapiens) (Q2I0M4 whole entry, looked up, one chain of several): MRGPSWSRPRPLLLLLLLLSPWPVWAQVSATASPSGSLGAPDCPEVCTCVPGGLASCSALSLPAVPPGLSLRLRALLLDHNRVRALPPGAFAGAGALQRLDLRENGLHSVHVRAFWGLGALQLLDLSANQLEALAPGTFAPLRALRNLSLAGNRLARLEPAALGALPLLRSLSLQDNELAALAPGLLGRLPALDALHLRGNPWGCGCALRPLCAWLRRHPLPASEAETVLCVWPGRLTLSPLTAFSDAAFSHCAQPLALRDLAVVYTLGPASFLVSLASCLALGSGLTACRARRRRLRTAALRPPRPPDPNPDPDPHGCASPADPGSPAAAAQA
Turning to `CS(=O)(=O)c1ccc(C2=C(c3ccccc3)C(=O)OC2)cc1`, the log fold change Tl+ flux is 0.022 (inactive).
Same read-out and setting: as for `Cc1cccc(C)c1NC(=O)C1CCCCN1C` (configuration not stated), the figure is 0.0131 (inactive); as for `COc1ccc(/C=C/C(=O)Nc2ccccc2C(=O)O)cc1OC`, -0.0322 (inactive); as for `CCCCC(=O)N(Cc1ccc(-c2ccccc2-c2nn[nH]n2)cc1)[C@H](C(=O)O)C(C)C`, 0.0422 (inactive).
The same measure, in the same setting: as for `CC(C(=O)O)c1ccc(-c2ccccc2)c(F)c1` (configuration not stated), the figure is 0.0464 (inactive); as for `Nc1ncnc2c1ncn2[C@@H]1O[C@H](CO)[C@@H](O)[C@@H]1O`, 0.0271 (inactive).
On the same count and under the same terms, under `CN(C)c1nc(N(C)C)nc(N(C)C)n1` stands 0.0168 (inactive); under `Cc1occc(=O)c1O`, 0.0152 (inactive); under `COc1ccc(-c2cc(=O)c3c(OC)c(OC)c(OC)c(OC)c3o2)cc1OC`, -0.341 (active).
`CC(C)NCC(O)COc1cccc2ccccc12` (configuration not stated): the log fold change Tl+ flux is -0.019 (inactive).
Regarding `COC(=O)[C@H](c1ccccc1Cl)N1CCc2sccc2C1`, the log fold change Tl+ flux was -0.0336 (inactive).
With `C[N+]1(C)CCCC(OC(=O)C(O)(c2ccccc2)c2ccccc2)C1` (configuration not stated), the log fold change Tl+ flux was -0.0154 (inactive).
For `O=[N+]([O-])c1cccc2cn[nH]c12`, the log fold change Tl+ flux was 0.0381 (inactive).
With `C[C@H]1COc2c(N3CCN(C)CC3)c(F)cc3c(=O)c(C(=O)O)cn1c23`, the log fold change Tl+ flux is 0.00221 (inactive).
On the same count and under the same terms, as for `CC(C)NCC(O)COc1ccc(CC(N)=O)cc1` (configuration not stated), the figure is -0.00874 (inactive); as for `CNCCC(Oc1ccc(C(F)(F)F)cc1)c1ccccc1` (configuration not stated), 0.0464 (inactive); as for `CC1=C(/C=C/C(C)=C/C=C/C(C)=C\C(=O)O)C(C)(C)CCC1`, -0.0907 (active).
For the molecule `CCc1ccc(CCOc2ccc(CC3SC(=O)NC3=O)cc2)nc1` (configuration not stated), the log fold change Tl+ flux is 0.0101 (inactive).
As to `CC[C@H]1OC(=O)[C@H](C)[C@@H](O[C@H]2C[C@@](C)(OC)[C@@H](O)[C@H](C)O2)[C@H](C)[C@@H](O[C@@H]2O[C@H](C)C[C@H](N(C)C)[C@H]2O)[C@](C)(OC)C[C@@H](C)C(=O)[C@H](C)[C@@H](O)[C@]1(C)O`, the log fold change Tl+ flux is -0.0843 (inactive).
